Inconclusive results are not listed. Values without a mark were called inactive. Activity calls are given as the source filed them. Calls come from the whole dose curve; as a rule, active = well fitted curve in the direction sought with a large enough effect; inconclusive = small, poorly fitted or top-dose-only effect, or another doubt; inactive = no such curve, though single readings can be large; an effect the other way counts as inactive or inconclusive.
test system: Zika virus NS2B-NS3 protease (linked construct); assay: Confirmatory screen NINDS AMC qHTS for Zika virus inhibitors (AID 1347152); settings: Purified linked NS2B-NS3, AMC substrate fluorescence; series mostly up to 56.6 µM; activity change, negative = inhibition: at the top concentration; note: nearly all actives have a fitted effect of over 70% in size;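 for activity change, negative = inhibition: AMC fluorescence gain from cleaved Bz-Nle-KRR-AMC substrate over 15 min; top concentration of the series differs between compounds; 0% = no-inhibitor control and -100% = no-enzyme control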
How it was run: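 In this dose-response qHTS, AMC release from 10 microM Bz-Nle-KRR-AMC by 1 nM linked protease is measured over 15 minutes (about 20% conversion) at pH 8.0. Percent inhibition is fitted to a 4-parameter Hill curve.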
Potency is the fitted concentration of half-maximal effect.

| SMILES | Potency | activity change, negative = inhibition [%] |
| --- | --- | --- |
| COc1ccc(Br)cc1S(=O)(=O)NC(=O)/C=C/c1ccccc1Cc1ccc2ccccc2c1 | 10.8 µM (active) |  |
| CN1CCN(c2cc3c(nn2)Oc2ccccc2N3C)CC1 | 10.5 µM (active) |  |
| COC(=O)C1=C(C)NC(C)=C(C(=O)OC)C1c1cccc(NC(=O)NCCCN2CCC(c3cccc(OC)c3)CC2)c1 |  | 15.1 |

test system: not listed separately; assay: Confirmatory screen NINDS Rhodamine qHTS for Zika virus inhibitors (AID 1347161); settings: purified enzyme assay, Rhodamine110 substrate fluorescence, 15 min; series mostly up to 114 µM; activity change, negative = inhibition: at the top concentration; note: nearly all actives have a fitted effect of over 60% in size;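 for activity change, negative = inhibition: purified Zika NS2B-NS3 protease with linked NS2B cofactor domain and Rhodamine110 peptide substrate; plate controls were no-inhibitor control for no effect and no-enzyme control for full effect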
How it was run: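 Enzyme (25 nM, linked NS2B-NS3) was preincubated 15 min with compound in 10 mM Tris-HCl pH 8.0, 0.01% Tween 20. Rhodamine110 substrate (1.5 microM) was then added and fluorescence read at start and after 15 min.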

| SMILES | Potency | activity change, negative = inhibition |
| --- | --- | --- |
| COc1ccc(Br)cc1S(=O)(=O)NC(=O)/C=C/c1ccccc1Cc1ccc2ccccc2c1 | 1.96 µM (active) |  |
| CN1CCN(c2cc3c(nn2)Oc2ccccc2N3C)CC1 |  | -19.9% [at 64.7 µM] |
| COC(=O)C1=C(C)NC(C)=C(C(=O)OC)C1c1cccc(NC(=O)NCCCN2CCC(c3cccc(OC)c3)CC2)c1 |  | 995% |
| C=C[C@@H]1CN2CC[C@@H]1C[C@H]2[C@H](O)c1ccnc2ccc(OC)cc12 |  | 22.2% |

Reference: PubChem BioAssay (NCATS)
